ChEMBL document CHEMBL3988442, “University of Dundee, Small-Polar-MMV Screening Library” (2021)
Out of some 85,000 compounds screened, about 440 (0.52%) showed an effect of 50% or more. This is one part of a sample in which strong results are shown more often than they occur.

Assay: In vitro enzyme assay to detect hydrolysis of chlorophenol red-beta-D-[…] directly proportional to the number of Toxoplasma stably expressing beta-galactosidase
Assay type: functional, organism-based, Toxoplasma gondii
Design: scale not given: in the data most compounds retested in dose-response had high values

N#Cc1ccc(N2CCCC2C(=O)NC2CC2)cn1 (stereo not given)
Percent Effect (50 µM): 0.7704%

O=S(=O)(c1ccc2c(c1)OCCO2)N1CCc2ccccc2C1
Percent Effect (10 µM): 3.262%

COc1ccc(CSc2nnc(N)[nH]2)c(Cl)c1
Percent Effect (50 µM): 2.455%

Nc1cc(N2CCC(c3cc(Cc4ccccc4)n[nH]3)CC2)ccn1
Percent Effect (10 µM): 67.3%

CN(CC(=O)Nc1ccsc1)C1CCS(=O)(=O)C1 (stereo not given)
Percent Effect (50 µM): -6.022%

NC(=O)c1ccc(CNC2CC2)c(F)c1
Percent Effect (50 µM): -8.127%

O=C(c1ccco1)N1CCC(N2CCCC2)CC1
Percent Effect (50 µM): -19.12%

Cc1cc2[nH]c(=O)c(=O)[nH]c2cc1S(=O)(=O)NC1CCCCC1
Percent Effect (10 µM): 9.258%

N#Cc1ccc(N2CCOC2=O)nc1
Percent Effect (50 µM): 0.2325%

CC(N)c1ccccc1N1CCOCC1 (stereo not given)
Percent Effect (50 µM): 0.1688%

Cc1ccc(F)c(S(=O)(=O)NC[C@@H]2CCNC[C@H]2O)c1
Percent Effect (50 µM): 0.2013%

CCc1nc2ccccc2c(=O)n1CC1(O)CCN(C(=O)COC)CC1.Cl
Percent Effect (10 µM): 54.94%

Cc1ccc(C(CCNCCN(C)C)C2CCOC(C)(C)C2)cc1.O=C(O)C(=O)O (stereo not given)
Percent Effect (10 µM): 5.223%

COC(=O)c1ccc(NS(=O)(=O)c2cnc(NC(C)=O)s2)cc1
Percent Effect (10 µM): 53.94%

Cc1ccc(-c2cccc(N3CCC(NC4CCOCC4)CC3)c2)cc1
Percent Effect (10 µM): 36.9%

COc1ccc(N2Cc3nc(N4CCCC4)ncc3C2=O)cc1Cl
Percent Effect (10 µM): -14.31%

CC(C)Nc1cc(-c2c[nH]nc2C2CCN(C(=O)C3CCC3)C2)ccn1 (stereo not given)
Percent Effect (10 µM): 95.4%

CCCC(C)C(=O)N1CCOCC1 (stereo not given)
Percent Effect (50 µM): -3.427%

O=C(c1ccc(O)nc1)N1CCCCCCC1
Percent Effect (50 µM): -10.69%

CC(=O)N[C@H]1CCO[C@@H](c2cccc(NC(=O)c3cccc(F)c3)c2)C1
Percent Effect (10 µM): 20.53%

Cc1nc2c(c(NCc3cnc4c(c3)CCC4)n1)CNC2
Percent Effect (10 µM): -1.27%

CC(C)c1nnsc1CNC(=O)CCc1csc(N)n1
Percent Effect (50 µM): -4.031%

CCC(C)NC(=O)c1cnn(-c2ccccc2)c1 (stereo not given)
Percent Effect (50 µM): -7.328%

CC1(C)CC(n2cccn2)C(C)(C)O1 (stereo not given)
Percent Effect (50 µM): 95.21%

COCC(=O)Nc1c[nH]nc1C1CCCNC1 (stereo not given)
Percent Effect (50 µM): -10.17%

Cc1cccc(NCC2CCN(CCC(N)=O)C2)n1 (stereo not given)
Percent Effect (50 µM): 2.724%

Cc1cc(C(=O)Nc2cnn(CC(F)(F)F)c2)nc(N2CCOCC2)n1
Percent Effect (10 µM): 69.43%

COc1cccc(N2Cc3nc(=O)[nH]n3C2=O)c1
Percent Effect (10 µM): -7.908%

O=C1NCCN1CCNc1cc(C2CC(O)C2)ncn1 (stereo not given)
Percent Effect (50 µM): 17.22%

CN(Cc1ccc(F)c(F)c1)C(=O)C1CCOCC1
Percent Effect (50 µM): 0.4539%

Cc1ncc(CN2CCCC2)c2cc(C(=O)c3ccc(Br)cc3)oc12.Cl
Percent Effect (10 µM): 24.27%

O=C1COc2ccc(S(=O)(=O)N3CCOCC3)c3c2N1CCC3
Percent Effect (10 µM): -24.36%

COc1c(C(=O)NCc2cnn(C)c2C)nnn1Cc1ccccc1
Percent Effect (10 µM): 65.52%

Nc1nc(O)cc(N2CCC(c3cc(Cc4ccccc4)n[nH]3)CC2)n1
Percent Effect (10 µM): 2.428%

COc1c(C(=O)N2CCNC(=O)C2)cnc2c1c(C)nn2C
Percent Effect (10 µM): 0.4571%

CN(C)C1CCN(S(=O)(=O)c2ncn(C)c2Cl)CC1
Percent Effect (50 µM): -2.885%

CC(C)Cn1cc(NC(=O)N2CCC(O)C2)cn1 (stereo not given)
Percent Effect (50 µM): 99.23%

CCn1cc(CN(C)S(=O)(=O)c2ccc(C(C)C)cc2)cn1
Percent Effect (10 µM): 71.72%

Nc1ncccc1C(=O)NCc1cccc(Cl)c1
Percent Effect (10 µM): 10.41%

CC(C)C(=O)Nc1cc(C(C)(C)C)nn1-c1ccccn1
Percent Effect (10 µM): -3.105%

CNC(=O)Cc1noc(CCc2cccc(F)c2)n1
Percent Effect (50 µM): -4.248%

COCC(O)CN(C)CCn1cc(Br)cn1 (stereo not given)
Percent Effect (50 µM): 16.66%

CC(C)Cc1cc(C(=O)N(C)Cc2cnccn2)on1
Percent Effect (50 µM): 13.67%

CC(NC(=O)C1CCNCC1)c1cccc(F)c1 (stereo not given)
Percent Effect (50 µM): 17.33%

Cc1ccc(S(=O)(=O)N2CCNC(=O)C2)cc1C(N)=O
Percent Effect (50 µM): 3.593%

Cc1cc(Br)cc(C(=O)NC2(C(N)=O)CC2)c1
Percent Effect (50 µM): 10.26%

O[C@@H]1CN(c2nc3ccccc3o2)CC[C@H]1c1ccc2c(c1)OCO2
Percent Effect (10 µM): 30.32%

CC(=O)Nc1ncc(S(=O)(=O)Nc2cccc(F)c2)s1
Percent Effect (10 µM): 67.14%

CNc1nc(C(=O)N[C@@H]2CC[C@@H](N)C2)cs1
Percent Effect (50 µM): 18.65%

CN1CCOC(C(=O)N(C)Cc2cccc(O)c2)C1 (stereo not given)
Percent Effect (50 µM): -4.809%

O=C(COc1cccc(Cl)c1)N1CCOCC1c1ncon1 (stereo not given)
Percent Effect (10 µM): 37.28%

CCOC(=O)N1CCN(C(=O)c2ccco2)CC1
Percent Effect (50 µM): 9.256%

O=C(NCc1nccs1)c1csc(NC2CC2)n1
Percent Effect (50 µM): 6.462%

CCn1c(NCc2ccc(OC)cc2)nc2c(C)nn(C)c2c1=O
Percent Effect (10 µM): 69.56%

COC(=O)Nc1nc2c(s1)CN(C(=O)NCc1cccs1)CC2
Percent Effect (10 µM): 1.645%

CCOc1ccc(NC(=O)[C@H](C)N(C)C)cc1CO
Percent Effect (50 µM): 1.908%

OC1CCN(c2ccnc(NCCc3ccccc3Cl)n2)C1 (stereo not given)
Percent Effect (10 µM): 73.82%

CC(=O)N1CCN(C(=O)CCC(C)C)CC1
Percent Effect (50 µM): -13.31%

Clc1ccccc1C1(c2ccnc(-c3ncccn3)n2)CCNCC1
Percent Effect (10 µM): 5.922%

COc1cc2cc(C(=O)NC(C)C(=O)O)n(C)c2c(OC)c1OC (stereo not given)
Percent Effect (10 µM): 17.43%

O=C(Nc1cccc(F)c1)NC1CCN(Cc2ccncc2)CC1
Percent Effect (10 µM): 6.4%

CC1(C)CN(c2nccnc2C#N)CCS1(=O)=O
Percent Effect (50 µM): -1.06%

COC(=O)c1cnc(OC)cn1
Percent Effect (50 µM): 10.7%

O=C(NC1CN(c2ccc(C(F)(F)F)cn2)C1)C1CC1
Percent Effect (50 µM): -14.77%

Cc1ccc(CN(CCCn2ccnc2)Cc2cccs2)s1.O=C(O)CC(O)(CC(=O)O)C(=O)O
Percent Effect (10 µM): 13.55%

COc1cc2cc(C(=O)N[C@@H](C)C(=O)O)n(C)c2c(OC)c1OC
Percent Effect (10 µM): -3.586%

CCc1nccn1CCNC1CCN(c2nc3ccc(Cl)cc3s2)CC1
Percent Effect (10 µM): 59.54%

Nc1cc(-c2cccnc2)on1
Percent Effect (50 µM): -0.8399%

CCOc1ncccc1C(=O)N1CCC(COC)C1 (stereo not given)
Percent Effect (50 µM): -5.58%

Cc1cc(-c2nc(-c3cccc(CN4CCOCC4)c3)no2)no1
Percent Effect (10 µM): 8.772%

CN(C)c1nc(CN)cs1
Percent Effect (50 µM): -3.708%

COCCn1cncc1CO
Percent Effect (50 µM): 5.728%

NC(=O)C1CCN(CC(=O)Nc2ccc(F)cc2)CC1
Percent Effect (50 µM): -2.359%

Cc1ccc(C)c(-c2[nH]c3ccccc3c2C(=O)O)c1
Percent Effect (10 µM): 7.079%

Cn1ccnc1CN1CCC(c2ccnc(-c3cccc(O)c3)c2)C1 (stereo not given)
Percent Effect (10 µM): 55.29%
